Over roughly 33,000 sequences, “e-score” has its median near -0.053; the highest 2% begin near 0.38. Many of the other results were omitted from the sample, so the highest values are more common in it than they were.
Molecular target: T1, SIX1 homeodomain (reference allele) (human, UniProt Q15475 108-198)
T1 sequence: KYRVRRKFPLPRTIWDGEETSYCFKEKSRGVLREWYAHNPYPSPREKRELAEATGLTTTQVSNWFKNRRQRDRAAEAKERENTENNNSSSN
Experiment: universal protein binding microarray; Universal all-10-mer PBM (8x60K, AMADID 030236), 300 nM GST-tagged protein, Alexa Fluor 488 anti-GST; buffer, salt, pH and temperature not stated (as in Berger); high values mean tight binding
Conditions: protein: ivt; tags: N-terminal GST; dsDNA, one strand shown
How it was run: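 Binding of GST-tagged homeodomains is given as 8-mer E-scores from the Universal PBM Analysis Suite. The proteins were produced by in vitro transcription/translation, quantified by anti-GST western blot against a recombinant GST standard curve, and applied in duplicate at 300 nM final concentration to universal 'all 10-mer' protein binding microarrays (8×60K format).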

Sequence | binding signal
ATATGCGA | 0.276 ± 0.0349 E-score
CATGAGAC | 0.296 ± 0.000976 E-score
GGCGATCA | 0.338 ± 0.00739 E-score
ATTCAATA | 0.161 ± 0.0419 E-score
GCAATATA | 0.16 ± 0.0581 E-score
ATCATAAT | 0.229 ± 0.0622 E-score
AGGGGGGA | 0.206 ± 0.028 E-score
CGCGATAC | 0.458 ± 0.000728 E-score
ACCATAGA | 0.197 ± 0.0646 E-score
ATCACAGC | 0.2757 ± 0.00158 E-score
CCCTCTCA | 0.17 ± 0.048 E-score
ATAACACC | 0.301 ± 0.039 E-score
GATACCTA | 0.472 ± 0.0087 E-score
CGTGATCC | 0.41 ± 0.0121 E-score
AATATGGA | 0.158 ± 0.0544 E-score
ATCCGAAC | 0.278 ± 0.0321 E-score
CGTATAAC | 0.204 ± 0.0505 E-score
GTGATCGA | 0.159 ± 0.103 E-score
GTATGCGA | 0.225 ± 0.0379 E-score
GGATAGCA | 0.241 ± 0.00553 E-score
CCCTTGGA | 0.213 ± 0.00655 E-score
GGTATCCA | 0.464 ± 0.0172 E-score

Sequence | binding signal
CCTTGTGA | 0.164 ± 0.0725 E-score
CATATAGC | 0.162 ± 0.0222 E-score
TAATATAA | 0.257 ± 0.0514 E-score
AATGGATA | 0.354 ± 0.0168 E-score
CTCGGATC | 0.396 ± 0.0127 E-score
ACATGAGA | 0.183 ± 0.0219 E-score
TATCCATA | 0.39076 ± 0.000148 E-score
AATCGGAT | 0.253 ± 0.0252 E-score
ATACCTCG | 0.342 ± 0.0353 E-score
CGAGATCC | 0.325 ± 0.0133 E-score
CCCCATCA | 0.152 ± 0.0305 E-score
ACCGATGA | 0.17 ± 0.0208 E-score
ATACCGAT | 0.3532 ± 0.00127 E-score
AGGTATCA | 0.487 ± 0.00797 E-score
CGATACTC | 0.45435 ± 0.000368 E-score
CATACACG | 0.157 ± 0.0344 E-score
AGTGAGAC | 0.198 ± 0.0551 E-score
TACAAGTA | 0.162 ± 0.0274 E-score
TATCAGGA | 0.397 ± 0.00041 E-score
ATGCGGTA | 0.265 ± 0.0333 E-score
AGGTGTCC | 0.274 ± 0.042 E-score
GATAGTCC | 0.24 ± 0.023 E-score

Sequence | binding signal
ATATCGCA | 0.42 ± 0.0293 E-score
GTCGTATA | 0.186 ± 0.0245 E-score
GTGATCTA | 0.2979 ± 0.000552 E-score
CACAATAC | 0.31 ± 0.0105 E-score
CGATAGGC | 0.175 ± 0.0335 E-score
CCTCGAGG | 0.197 ± 0.043 E-score
CTCTATCC | 0.216 ± 0.0113 E-score
ATCATAAG | 0.286 ± 0.0333 E-score
ATATACAA | 0.27 ± 0.0205 E-score
TATCCGCA | 0.4006 ± 0.00313 E-score
CATCCGTA | 0.168 ± 0.00426 E-score
GCAGGAGA | 0.153 ± 0.0104 E-score
TAGATGGA | 0.289 ± 0.00593 E-score
ACACCTGA | 0.281 ± 0.0355 E-score
GGCGGGTA | 0.228 ± 0.0067 E-score
CCCGCGGA | 0.205 ± 0.00383 E-score
CTATCGGA | 0.289 ± 0.00216 E-score
ATGATGCC | 0.157 ± 0.00805 E-score
AATACATC | 0.204 ± 0.0447 E-score
AGGGGCGG | 0.174 ± 0.127 E-score
CATCATAC | 0.151 ± 0.0343 E-score
ACTAGTAT | 0.249 ± 0.0623 E-score

Sequence | binding signal
GATCCCGC | 0.375 ± 0.0422 E-score
CCTATCTA | 0.178 ± 0.0299 E-score
TACAGGTA | 0.244 ± 0.0285 E-score
TATACTCA | 0.192 ± 0.0629 E-score
CGGGGATC | 0.396 ± 0.0226 E-score
GATACTCC | 0.45 ± 0.00694 E-score
TAAAGATA | 0.167 ± 0.162 E-score
CTTGATAC | 0.442 ± 0.0251 E-score
GCACGATA | 0.325 ± 0.00783 E-score
CGGTGTTA | 0.312 ± 0.0102 E-score
AGAGATCA | 0.302 ± 0.0481 E-score
GAGGATCC | 0.366 ± 0.0159 E-score
AAGTATCC | 0.388 ± 0.0363 E-score
TAACACGA | 0.19 ± 0.0238 E-score
AATACCTC | 0.331 ± 0.0598 E-score
GATATTCC | 0.376 ± 0.0303 E-score
GATCAGGA | 0.339 ± 0.0411 E-score
CTTTGATA | 0.331 ± 0.0715 E-score
CCCTATCA | 0.429 ± 0.0145 E-score
GATTGATA | 0.381 ± 0.046 E-score

— publication PMC10668032, “Altered binding affinity of SIX1-Q177R correlates with enhanced WNT5A and WNT pathway effector expression in Wilms tumor”
